Experimental data published in PubChem BioAssay (Tox21).
Records with an inconclusive call do not appear. Active and inactive are the calls of the source. Calls follow the shape of the dose curve; as a rule, active = well fitted inhibition curve with a large enough effect in the signal ratio in the repeat runs (not every such curve was filed as active); inconclusive = weak or mixed curves, or effect the other way; inactive = no such curve, though single readings can be large or run the other way; the % refers to the signal ratio.

biological target: Peroxisome proliferator-activated receptor delta (Homo sapiens) (UniProt Q03181); test: qHTS assay to identify small molecule antagonists of the peroxisome proliferator-activated receptor delta (PPARd) signaling pathway (AID 743215); conditions: HEK293H PPARd-UAS-bla, beta-lactamase FRET ratio, antagonist, 17 h; series mostly up to 62 µM; ratio activity, negative = inhibition: at the top concentration;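 also: cells stimulated with agonist L165041 at 300 nM final during compound exposure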
Sequence (Q03181 whole entry, looked up): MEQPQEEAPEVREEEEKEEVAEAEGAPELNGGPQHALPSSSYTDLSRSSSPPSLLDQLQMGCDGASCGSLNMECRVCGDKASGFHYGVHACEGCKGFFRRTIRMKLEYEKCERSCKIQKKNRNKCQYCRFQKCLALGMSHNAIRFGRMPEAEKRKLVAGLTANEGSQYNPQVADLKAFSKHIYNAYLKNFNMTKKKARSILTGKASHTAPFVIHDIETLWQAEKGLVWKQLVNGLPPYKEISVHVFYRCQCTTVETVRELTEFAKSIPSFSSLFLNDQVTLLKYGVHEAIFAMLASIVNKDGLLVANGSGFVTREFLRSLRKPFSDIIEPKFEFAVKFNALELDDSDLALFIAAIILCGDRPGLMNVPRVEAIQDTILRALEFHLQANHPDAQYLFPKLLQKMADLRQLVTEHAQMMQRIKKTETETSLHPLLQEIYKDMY
Excerpt: U.S. Tox21 Program National Center for Advancing Translational Sciences [NCATS] NIH Chemical Genomics Center [NCGC] U.S. Environmental Protection Agency [EPA] National Institutes of Environmental Health Sciences [NIEHS] National Toxicology Program [NTP] U.S. Food and Drug Administration [FDA] Tox21 Assay Overview: The peroxisome proliferator-activated receptors (PPARs) are lipid-activated transcription factors of the nuclear receptor superfamily with three distinct subtypes namely PPAR alpha, PPAR delta (PPARd) and PPAR gamma. All these subtypes heterodimerizes with Retinoid X receptor (RXR) and have different physiological functions. […] To identify the compounds that inhibit PPAR-delta signaling, GeneBLAzer PPAR delta UAS-bla HEK293H cell line (Invitrogen, Carlsbad, CA, USA) containing a beta-lactamase reporter gene under the control of an Upstream Activator Sequence (UAS) was used to screen the Tox21 compound library.
Tox21 Assay Protocol Summary: PPARd-bla cells were dispensed at 3000 cells/5uL/well in 1536-well black wall/clear bottom plates using a Multidrop Combi (Thermo Fisher Scientific, Waltham, MA) dispenser. After the assay plates were incubated at 37 C and 5% CO2 for 5 h, 23 nL of compounds dissolved in DMSO, positive controls or DMSO only was transferred to the assay plate by a Pintool station (Kalypsys, San Diego, CA), followed by addition of 1ul L165041 (300 nM, final concentration in the wells). The assay plates were incubated at 37 C for 17 h, and then 1 uL of LiveBLAzerTM B/G FRET substrate was added using a Bioraptr Flying Reagent Dispenser (FRD) workstation (Beckman Coulter, Indianapolis, IN, USA). The assay plates were incubated at room temperature for 2 h and fluorescence intensity was measured by an Envision plate reader (PerkinElmer, Shelton, CT).
% is scaled to controls: 0 for no effect and ±100 for the full control effect.

| Compound | ratio activity, negative = inhibition |
| --- | --- |
| CCCCCCCCc1ccc(S(=O)(=O)O)cc1 | 5.71% (inactive) |
| CC(C)(C)C1CCCCC1=O (stereo not given) | -10.4% (inactive) |
| CC(Oc1c(Cl)cccc1Cl)C1=NCCN1 (stereo not given) | -10.1% (inactive) |
| O=C1CCCCC1C1CCCCC1 (stereo not given) | -2.44% (inactive) |
| CN1[C@@H]2CC[C@H]1CC(OC(=O)c1c[nH]c3ccccc13)C2 (stereo not given in full) | 2.13% (inactive) |
| CCCc1c2oc(C(=O)O)cc(=O)c2cc2c(=O)cc(C(=O)O)n(CC)c12 | 2.22% (inactive) |
| O=S(=O)(O)C(F)(F)F | 9.6% (inactive) |
| Cc1ncc(CO)c(CN)c1O | 4.1% (inactive) |
| C=CCCC=C | -0.379% [at 80.4 µM] (inactive) |
| CCN(CC)C(=O)N(CC)CC | -8.02% (inactive) |
| CCOC(=O)[C@H](CCc1ccccc1)N[C@@H](C)C(=O)N1Cc2cc(OC)c(OC)cc2C[C@H]1C(=O)O | 0.702% (inactive) |
| C[C@]12CCC(=O)C=C1CC[C@@H]1[C@@H]2CC[C@@]2(C)[C@H]1CC[C@]2(O)C(=O)CO | -2.11% (inactive) |
| CN(C)C(=O)NC1(c2ccccc2)CCN(CCC[C@]2(c3ccc(Cl)c(Cl)c3)CCCN(C(=O)c3ccccc3)C2)CC1 | -12.9% [at 28.9 µM] (inactive) |
| CCOC(=O)NCCC[Si](OCC)(OCC)OCC | -12.2% (inactive) |
| CCCCNCCCC | -5.38% (inactive) |
| COc1cc2c(cc1N)oc1ccccc12 | -17.5% [at 80.4 µM] (inactive) |
| CC1=CC(=O)CC(C)(C)C1=O | 7.55% [at 80.4 µM] (inactive) |
| CN1CCC[C@@H]1Cc1c[nH]c2ccc(CCS(=O)(=O)c3ccccc3)cc12 | -7.13% (inactive) |
| CC/C=C\CCOC(=O)CCCCC | 5.73% (inactive) |
| CCc1cc2cc(OC)c(OC)cc2c(Cc2ccccc2)n1 | 6.63% (inactive) |

| Compound | ratio activity, negative = inhibition |
| --- | --- |
| CN(C)CCOc1ccccc1Cc1ccccc1 | -1.66% (inactive) |
| CCN(CC)CCNC(=O)COc1ccc(Cl)cc1 | -0.519% (inactive) |
| N#CSCC(=O)O | 1.87% (inactive) |
| CN(CCCN1c2ccccc2CCc2ccccc21)CC(=O)c1ccc(Cl)cc1 | 10.5% (inactive) |
| O=C(O)c1cccc(Cl)c1Cl | -1.83% (inactive) |
| CCOC(=O)c1ccccc1O | -2.01% (inactive) |
| CO[C@@]1(NC(=O)CSCC#N)C(=O)N2C(C(=O)O)=C(CSc3nnnn3C)CS[C@@H]21 | 3.72% (inactive) |
| CC(C)OC(C)C | 1.35% [at 80.4 µM] (inactive) |
| O=C1N(c2ccccc2)c2ccccc2C1(Cc1ccncc1)Cc1ccncc1 | 6.78% (inactive) |
| CCCCN1C[C@H](O)[C@@H](O)[C@H](O)[C@H]1CO | 9.34% (inactive) |
| OCC(CBr)(CBr)CBr | 5.35% (inactive) |
| CCN(CC)CC1CCCCN1CC(=O)N1c2ccccc2C(=O)Nc2cccnc21 (stereo not given) | 2.33% (inactive) |
| C=Cc1ccccc1 | -0.765% (inactive) |
| CCCCCCCOC(=O)CCC | -0.662% (inactive) |
| O=Cc1ccc(F)c(Br)c1 | 18.1% (inactive) |
| OC[C@H]1O[C@@H](O[C@H]2[C@H](O)[C@@H](O)[C@H](O)O[C@@H]2CO)[C@H](O)[C@@H](O)[C@H]1O | -14% (inactive) |
| OCc1c2ccccc2cc2ccccc12 | -17% [at 80.4 µM] (inactive) |
| FC(F)(F)C(Cl)(Cl)Cl | 11% (inactive) |
| CC(C)CC(=O)OCc1ccccc1 | 11.2% (inactive) |
| Cc1c(N)cccc1N | 6.26% [at 80.4 µM] (inactive) |
